Hits are enriched below; roughly 3.3% of the tested compounds scored in any of these assays.
Bead autofluor = counter-screen for toxin protease inhibitors: compound fluorescence; compound autofluorescence counterscreen, microsphere flow cytometry; active compounds read high; 3.1% of 360,000 active; AID 624483; fluorescence intensity (test concentration not listed); in the data active means fluorescence intensity above about 16000; inconclusive means no clear call, values can overlap the other calls
Anthrax LF inh2 = anthrax lethal factor protease inhibition | P15917 | multiplex microsphere protease cleavage assay, LF | inhibition, % at 10 µM | 0.12% of 360,000 active | AID 588501
BoNT A protease = BoNT A light chain protease inhibition; multiplex microsphere protease substrate cleavage, flow cytometry; inhibition, % at 10 µM; 0.17% of 360,000 active; AID 588499
MazEF act = increases E. coli MazEF RNase cleavage of RNA; activation, % at 20 µM; P0AE70; FAM/BHQ RNA-DNA oligo cleavage fluorescence, 5 h; AID 504720; 0.32% of 350,000 active; in the data active means activation above about 50%
Target sequence (P0AE70 whole entry, looked up): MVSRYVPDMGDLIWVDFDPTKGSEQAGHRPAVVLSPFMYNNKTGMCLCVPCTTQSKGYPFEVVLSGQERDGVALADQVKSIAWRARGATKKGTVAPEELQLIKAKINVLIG
SSB-PriA inh = K. pneumoniae PriA-SSBct interaction inhibition | 0.6% of 430,000 active | AlphaScreen SSBct-PriA binding, biotinylated peptide | inhibition, % at 33 µM; in the data active means inhibition mostly above about 37%, no sharp cut-off; inactive means mostly below about 20%
BoNT-F LC inh = BoNT F light chain protease inhibition; Multiplex microsphere protease cleavage assay, flow cytometry; inhibition, % at 10 µM; 0.22% of 360,000 active; in the data active means inhibition above about 35%, passing the limit was not always enough; inconclusive means no clear call, values can overlap the other calls
A number is an active result; 0 = inactive; ? = inconclusive; - = not tested or not shown. Unless noted, no stated cut-off is given here; in the data, active means inhibition above about 30%; inconclusive means no clear call, values can overlap the other calls; inactive means below that.

SMILES	Bead autofluor	Anthrax LF inh2	BoNT A protease	MazEF act	SSB-PriA inh	BoNT-F LC inh
COCCCNC(=O)c1ccc(N2CCCC2)c(NS(=O)(=O)c2ccc(C)cc2)c1	24938	0	0	0	0	0
COc1ccccc1N1C(C)=CC(=C(C#N)c2nc3ccccc3s2)C=C1C	0	0	56.9	0	0	0
CC(C)C(=O)Nc1ccnc(-c2cccnc2)n1	22732	0	0	0	0	0
O=C(NCCn1ncccc1=O)Nc1ccc(F)c(F)c1	-	-	-	-	0	-
O=C1C2CC=CCC2C(=O)N1c1cccc(OS(=O)(=O)c2ccc3ccccc3c2)c1 (centres undefined)	20101	0	?	0	0	0
COc1ccc(Nc2ccccc2)c(C)c1	22653	0	0	0	0	0
CCOc1ccccc1NC(=O)N1CCC2(CC1)OCCO2	0	0	0	0	0	0
CCN1C(=O)c2cccc3c(S(=O)(=O)NCCCn4ccnc4)ccc1c23	-	-	-	-	0	-
O=C(NCc1ccccn1)Nc1cccc(Cl)c1	0	0	0	0	0	0
O=C(Nc1ccc(Cl)cc1)C1=Cc2cc(Cl)ccc2OC1	0	0	0	0	0	0
Cc1cccc(NC(=S)NNC(=O)CCn2nc(C)c([N+](=O)[O-])c2C)c1	0	0	0	0	0	0
COc1ccc2c(c1)[nH]c1c(N3CCN(Cc4ccc5c(c4)OCO5)CC3)ncnc12	23865	0	0	0	0	0
Cc1[nH]n(-c2ccc([N+](=O)[O-])cc2)c(=O)c1C=NCCN1CCN(C(=O)c2ccc(F)cc2)CC1	20052	0	?	0	0	0
COc1ccc(/C(N)=N/OC(=O)/C=C/c2ccccc2)cc1	0	0	0	0	-	62
O=C(c1ccc(-n2cccc2)cc1)N1CCN(Cc2csc(-c3ccccc3)n2)CC1	-	-	-	-	29	-
O=C(NCc1ccccc1Cl)c1nnc(-c2ccccc2)o1	-	-	-	-	0	-
Cc1ccc2cc(CN(CC3CCCO3)C(=O)C(C)C)c(=O)[nH]c2c1 (centres undefined)	23042	0	0	0	0	0
Fc1cccc(CN2CCN(c3ncccn3)CC2)c1	19248	0	0	0	0	0
COc1cccc2cc(-c3nnc(NC(=O)C4CCCN(S(C)(=O)=O)C4)o3)oc12 (centres undefined)	-	-	-	-	0	-
c1ccc(-c2ccc(CN3CCN(c4ncccn4)CC3)cc2)cc1	16137	0	0	0	0	0
CCOc1ccc(-n2c(Cc3cc(=O)[nH]c(=O)[nH]3)nnc2SCC)cc1	19071	0	?	0	0	0
Cc1ccc(C(C(=O)NC2CCCCC2)N(CCCN2CCOCC2)C(=O)c2snc(C(N)=O)c2N)cc1 (centres undefined)	0	0	0	0	0	0
O=C(c1ccc2nc[nH]c2c1)N1CCc2nc3ccccn3c(=O)c2C1	-	-	-	-	0	-
Cc1cc(C)n(-c2nc(SCCN(C)C)c3c4c(sc3n2)CCCC4)n1	17751	0	0	0	0	0
O=C(CN1CCN(c2ccccc2)CC1)Nc1c(C(=O)C2CC2)oc2ccccc12	20951	0	?	0	0	0
SMILES	Bead autofluor	Anthrax LF inh2	BoNT A protease	MazEF act	SSB-PriA inh	BoNT-F LC inh
O=C(CCN1C(=O)c2ccccc2S1(=O)=O)Nc1ncccn1	-	-	-	-	0	-
CCOC(=O)c1c(NC(=O)c2cc(OCC)c(OCC)c(OCC)c2)sc2c1CCN(Cc1ccccc1)C2	-	-	-	-	0	-
COc1ccc(-c2n[nH]c(=S)n2Cc2ccco2)cc1	21139	0	0	0	0	0
CC(=O)Cc1nsc(NC(=O)c2cc(-c3ccc(Cl)c(Cl)c3)oc2C)n1	23305	0	0	0	0	0
O=C(O)c1ccc2c(c1)C(=O)N(C(Cc1ccc(O)cc1)C(=O)O)C2=O (centres undefined)	21507	0	0	0	0	0
COc1cc(-c2nc3ccc(C)cn3c2Nc2ccc3c(c2)OCCO3)ccc1O	0	0	0	0	55	0
Cc1ccc2nsnc2c1S(=O)(=O)NCc1cccnc1	22869	0	0	0	0	0
O=C(CSCc1ccccc1)NCC#CCN1CCCC1	-	-	-	-	0	-
CN(C)S(=O)(=O)c1ccc(NC(=O)c2cncc(Br)c2)cc1	-	-	-	-	0	-
COc1ccc(-c2nnc3sc(-c4ccccn4)nn23)cc1	-	-	-	-	56	-
O=CNCCCc1nc2ccccc2n1Cc1cccc2ccccc12	20866	0	?	0	0	0
Cn1nc(C2CCN(CC(=O)NCc3ccc4c(c3)OCO4)CC2)n(C2CC2)c1=O	-	-	-	-	0	-
CSc1cccc(NC(=O)C2CCCN(S(=O)(=O)c3ccc(F)cc3)C2)c1 (centres undefined)	0	0	0	0	0	0
Cc1cc2cc(CNC(=S)NC3CCCCC3)ccc2[nH]1	0	0	0	0	0	0
COc1ccc2nc(C)cc(N3CCOCC3)c2c1	19626	0	0	0	0	0
O=C(N/N=C/c1cc(Br)c(O)c(Br)c1)c1cccnc1	0	0	0	0	-	0
Cc1cc(/C=N\NC(=O)CC(=O)NC2CCCCC2)c(C)n1-c1ccc(Cl)c(Cl)c1	24080	0	0	0	-	0
N#Cc1nc(-c2ccc(Cl)cc2)oc1N1CCCCCC1	-	-	-	-	59	-
CC12CC3CC(C)(C1)CC(C(=O)Nc1nn[nH]n1)(C3)C2	19766	0	?	0	0	0
CCOC(=O)c1c(NC(=O)CCN2C(=O)c3ccccc3C2=O)sc(C(=O)OC(C)C)c1C	17126	0	?	0	0	0
Cc1ccc(SCCNC(=O)CN(c2ccc3c(c2)OCO3)S(C)(=O)=O)cc1	0	0	0	0	0	0
CSc1nnc(-c2ccc(S(=O)(=O)N3CCOCC3)cc2)n1CC1CCCO1 (centres undefined)	17507	0	0	0	0	0
CCN(c1ccc(NS(=O)(=O)c2cc(Cl)ccc2Cl)cc1)C(C)C	0	0	0	0	40	0
CCOC(=O)c1sc(-c2ccccc2)cc1NC(=O)c1sc2ccccc2c1Cl	-	-	-	-	0	-
Cc1ccc(C(=O)OCC(=O)Nc2ccc(N(C)C)cc2)cc1NC(=O)c1ccco1	0	0	0	0	0	0
SMILES	Bead autofluor	Anthrax LF inh2	BoNT A protease	MazEF act	SSB-PriA inh	BoNT-F LC inh
NS(=O)(=O)c1ccc(NC(=O)CSc2nnnn2-c2cccc3ccccc23)cc1	-	-	-	-	0	-
COCCN(C(=O)CSc1nnc(C)n1-c1ccc(C)cc1)c1c(N)n(Cc2ccccc2)c(=O)[nH]c1=O	17749	0	0	0	0	0
O=C(NCc1nn(C2CCCC2)c(=O)c2ccccc12)c1ccc(OC(F)(F)F)cc1	-	-	-	-	0	-
CC(C)(C)OC(=O)N1CCC(c2cc(-c3cccs3)n[nH]2)CC1	0	0	0	0	0	0
COc1ccc(OCCn2cnc(Cl)c2Cl)cc1	0	0	0	0	0	0
Oc1ccc(CN2CCN(c3ccccc3)CC2)c2cccnc12	0	0	0	0	0	0
Nc1nc(N)c2cc(S(=O)(=O)c3ccc4ccccc4c3)ccc2n1	0	0	0	53	-	0
COc1cccc(CNC(=O)Cn2ncn3cccc3c2=O)c1OC	0	0	0	71	0	0
COc1ccc(Nc2nc(C(C)(C)C)nc3c2nnn3Cc2ccccc2Cl)cc1OC	0	0	0	0	0	0
N#Cc1nccnc1OC1CCC(NC(=O)NCc2ccc(F)cc2)CC1 (centres undefined)	-	-	-	-	0	-
